“And” between values parts separate entries of the source, which are not always exact repeats. Identical values can stand only once. In all, about 16,000 compounds went through this assay and about 5,700 (36%) were called active. Another 24% or so got no clear call; they are omitted. The list shows a part of the results. Unmarked numbers belong to inactive results. Calls follow the shape of the dose curve; as a rule, active = well fitted curve in the direction sought with a large enough effect; inconclusive = small, poorly fitted or top-dose-only effect, or effect the other way; inactive = no such curve, though single readings can be large or run the other way.
Molecular target: Cytochrome P450 1A2 (Homo sapiens) (UniProt P05177)
Assay: Cytochrome panel assay with activity outcomes
Details: recombinant CYP, pro-luciferin dealkylation, luminescence, p450-cyp1a2; series mostly up to 57.1 µM
% is scaled to controls: 0 for no effect and ±100 for the full control effect.

Sequence of Cytochrome P450 1A2 (Homo sapiens) (P05177 whole entry, looked up): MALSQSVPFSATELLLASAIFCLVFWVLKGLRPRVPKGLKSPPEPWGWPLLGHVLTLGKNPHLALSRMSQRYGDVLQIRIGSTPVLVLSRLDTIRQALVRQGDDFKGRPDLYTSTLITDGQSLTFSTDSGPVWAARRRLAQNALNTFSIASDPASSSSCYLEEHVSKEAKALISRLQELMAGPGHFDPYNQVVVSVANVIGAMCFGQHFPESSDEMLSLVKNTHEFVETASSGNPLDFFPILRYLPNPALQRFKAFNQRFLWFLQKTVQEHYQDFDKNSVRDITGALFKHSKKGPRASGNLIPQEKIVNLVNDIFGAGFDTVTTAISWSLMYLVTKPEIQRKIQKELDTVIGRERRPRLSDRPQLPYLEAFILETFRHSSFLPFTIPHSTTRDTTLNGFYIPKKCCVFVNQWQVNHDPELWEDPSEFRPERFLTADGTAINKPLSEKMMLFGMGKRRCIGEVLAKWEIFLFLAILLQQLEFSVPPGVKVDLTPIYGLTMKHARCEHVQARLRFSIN

| SMILES | AC50 | activity, negative = inhibition |
| --- | --- | --- |
| O=C(NC1CCCC1)c1cnn2c(C(F)(F)F)cc(-c3ccco3)nc12 | 2240 nM (active) |  |
| CC(=O)OC[C@@H]1O[C@H](C/C=N\OCC[C@H]2C=C[C@H](OC(C)=O)[C@@H](COC(C)=O)O2)C=C[C@@H]1OC(C)=O |  | -12.9% [at 11.4 µM] |
| O=c1c(-c2cccs2)nc2cnc(N3CCNCC3)nc2n1-c1ccccc1 | 2510 nM (active) |  |
| CCc1cccc(NC(=O)CN(C)S(=O)(=O)c2cnc[nH]2)c1 | inactive |  |
| COCc1nc2c([nH]1)c(=O)n(C)c(=O)n2CC(C)C | 12600 nM (active) |  |
| CC(/C=C/c1ccccc1)=N/NC(=O)CNC(=O)c1ccc2c(c1)OCO2 | 2240 nM (active) |  |
| Cc1ccc(N2CC(C(=O)Nc3cc(C)on3)CC2=O)cc1 (stereo not drawn) | inactive |  |
| COc1ncc2nc(-c3ccc(F)cc3)c(=O)n(Cc3ccc(F)cc3)c2n1 | 1580 nM (active) |  |
| CC(=O)OC1CCC(OC(C)=O)c2c1n([O-])c(C)c(C)[n+]2=O (stereo not drawn) | inactive |  |
| CC1CN(C(=O)CN2C(=O)NC3(CCCCCC3)C2=O)CC(C)O1 (stereo not drawn) | inactive |  |
| CCc1cccc2c3c([nH]c12)[C@@](CC)(CC(=O)O)OCC3 |  | -10.3% [at 25.6 µM] |
| CC(=O)C[C@H](c1ccc([N+](=O)[O-])cc1)c1c(O)c2ccccc2oc1=O |  | -0.353% [at 25.6 µM] |
| COc1cccc(-c2nc(Nc3ccncc3)c3ccccc3n2)c1 | 794 nM (active) |  |
| Cc1ccc(S(=O)(=O)Nc2nc(C)c(NC(=O)Nc3ccc(Cl)cc3Cl)s2)cc1 | inactive |  |
| O=C(NC1(C(F)(F)F)C(=O)Nc2c1c(=O)[nH]c(=O)n2-c1ccc(F)cc1)c1cccnc1 (stereo not drawn) | inactive |  |
| CN1CC(c2ccccn2)C2(SC(=S)N(Cc3ccccc3)C2=O)C12C(=O)Nc1ccccc12 (stereo not drawn) | 17800 nM (active) |  |
| CCc1cc2c(Sc3nc4ccccc4s3)ncnc2s1 | 1580 nM (active) |  |
| COc1ccc(NC(=O)CSc2nc(C)c3c(c2C#N)CCCC3)cc1 | 2510 nM (active) |  |
| Cc1cc(S(=O)(=O)NCCCN2CCOCC2)ccc1F | inactive |  |
| COCCNC(=O)c1ccc2c(c1)nc(C)n2-c1cc(OC)c(OC)c(OC)c1 | inactive |  |

| SMILES | AC50 | activity, negative = inhibition |
| --- | --- | --- |
| C=CC[C@@H]1C=C[C@@H](O/N=C(/C)CCC(=O)OC[C@@H]2O[C@H](C#Cc3ccccc3)C=C[C@@H]2Oc2ccc(C)cc2)[C@@H](CO)O1 |  | 4% [at 11.4 µM] |
| CC(C)CN1CC[C@@]2(CCCN(C(=O)c3cnccn3)C2)C1 | inactive |  |
| O=C(O)C/C(=C\c1ccccc1)C(=O)O |  | -13% [at 11.4 µM] |
| Nc1nc(-c2cccnc2)cc(-c2cc(-c3cccnc3)nc(N)n2)n1 |  | -15.9% [at 2.29 µM] |
| CC(Sc1nc(-c2ccccc2)cc(C(F)(F)F)n1)C(=O)N1CCCCC1 (stereo not drawn) | 8910 nM (active) |  |
| O=C1NCC2(CCN(CCc3ccccc3)CC2)O1 | inactive |  |
| Cc1ccccc1-c1nc(CS(=O)CC(=O)NCCN2CCN(Cc3ccccc3)CC2)c(C)o1 (stereo not drawn) | inactive |  |
| Cc1cc2[nH]c(=O)c3ccccc3n2n1 | 1260 nM (active) |  |
| O=C(N/N=C/c1cccc(Oc2ccccc2)c1)c1cccc(Br)c1 | 891 nM (active) |  |
| CCN(c1ccccc1)S(=O)(=O)c1ccc(NC(=S)NC(=O)c2ccc(Br)o2)cc1 | inactive |  |
| NC(=O)c1ccccc1-c1nc(-n2ccnc2)c2ccccc2n1 | 2510 nM (active) |  |
| O=C1CCC(c2ccccc2)(c2ccccc2)CC1 |  | -13.3% [at 11.4 µM] |
| O=S(=O)(c1ccc(F)cc1)n1ccc(-c2cnc(-c3ccccc3)s2)n1 | 2240 nM (active) |  |
| CC(C)C[C@H](NC(=O)[C@@H](O)[C@@H](N)Cc1ccccc1)C(=O)O | inactive |  |
| C#C[C@]1(O)CC[C@@H]2[C@H]3CCC4=Cc5oncc5C[C@]4(C)[C@@H]3CC[C@@]21C | 10000 nM (active) |  |
| Cc1nc2ccc(NC(=O)Nc3ccnc4cccnc34)cc2o1 | 1000 nM (active) |  |
| COc1cccc(-c2cncnc2N(C)Cc2ccco2)c1 | 10000 nM (active) |  |
| Cc1ccc(S(=O)(=O)N[C@H]2COC(=O)CC=C[C@@H](C)[C@H]3C=C[C@H](O)[C@@H](COC(=O)CC=C[C@H]2C)O3)cc1 |  | -8.39% [at 11.4 µM] and -5.02% [at 11.4 µM] |
| CCOC(=O)C1CCN(Cc2cnc(Oc3ccc(OC)cc3)s2)CC1 | inactive |  |
| FC(F)(F)c1cccc(NC(=S)Nc2cccc(Cl)c2)c1 | 5010 nM (active) |  |

| SMILES | AC50 | activity, negative = inhibition |
| --- | --- | --- |
| COc1ccc(NC(=O)Cn2cccc2)c(OC)c1 | 5010 nM (active) |  |
| Cc1cnc(CNc2ncncc2-c2ccccc2C(F)(F)F)cn1 | inactive |  |
| N#Cc1cc(-c2ccccc2)cnc1Sc1ccc(Cl)cc1 | 1780 nM (active) |  |
| O=C(O)c1nn(-c2ccccc2)nc1-c1nn(-c2ccccc2)nc1C(=O)O | inactive |  |
| COc1ccc(C(C(=O)Nc2ccc(F)cc2)N(C(=O)Cn2nnc3ccccc32)C2CC2)cc1 (stereo not drawn) | inactive |  |
| Cc1cc(Cc2cc(Cc3cc(C)cc(C(C)(C)C)c3O)c(C)cc2C)c(O)c(C(C)(C)C)c1 |  | -17.1% [at 2.29 µM] |
| CCC1NC(=S)N(C2CCCCC2)C1=O (stereo not drawn) | inactive |  |
| Cc1ccc(-n2[nH]c(=O)c3cccnc32)cc1 | 2510 nM (active) |  |
| COc1cnc(-c2ccccc2)nc1Oc1cccc(C)c1 | 3160 nM (active) |  |
| ClC(Cl)(Cl)C(N1CCN(c2ccccc2)CC1)N1CCN(c2ccccc2)CC1 |  | -14.9% [at 2.29 µM] |
| O=C(O)/C(=C/c1c(C(=O)O)[nH]c2cc(Cl)cc(Cl)c12)c1ccccc1 | 12600 nM (active) |  |
| Nc1nc(Br)c2c(F)cccc2c1-c1ccc(F)cc1 | 1260 nM (active) |  |
| COc1cccc(N2C(=O)C(CC(=O)Nc3ccccc3)N(C3CCCCC3)C2=O)c1 (stereo not drawn) | inactive |  |
| COc1ccc(NC(=O)CSC2=NC(=O)CC(C)=N2)cc1 | inactive |  |
| COc1ccccc1-c1cc(NCc2cccc(C)c2)ncn1 | 1580 nM (active) |  |
| Cc1ccc(Nc2nnc(-c3ccc4c(c3)OCO4)o2)c(C)c1 | 2510 nM (active) |  |
| CCn1c(COc2ccc(OC)cc2)nc2ccccc21 | 14100 nM (active) |  |
| C[N+]1(C)CCc2cc3c(cc2[C@@H]1[C@@H]1C(=O)Oc2c1ccc1c2OCO1)OCO3 | 1260 nM (active) |  |

Source: PubChem BioAssay AID1851 (National Center for Advancing Translational Sciences (NCATS), 2009)
